Our source for the inhibition values is PubChem BioAssay.

Experiment [1] concerns the target Nuclear receptor coactivator 3 (Homo sapiens) (UniProt Q9Y6Q9). In words: NCOA3 GAL4-fusion reporter inhibition – cell-based, luminescence, quadruplicate, confirmation (AID 588792;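 active = mean inhibition over 43.08%, the solvent-only control mean plus 3 SD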;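 note: 0% = DMSO treated cells and 100% = gossypol at 36 µM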). The settings on record: HEK293 GAL4-SRC3 luciferase reporter, at 3.6 µM, stronger effect = higher value. A general note: A reporter such as luciferase makes a cellular process visible.
Experiment [2] concerns transactivating tegument protein VP16 (Human herpesvirus 1), Gal4-VP16 luciferase reporter. Put plainly: repression of VP16-driven luciferase reporter – cell-based, luminescence, high throughput, counter-screen for SRC3 inhibitor project (AID 588794). The settings on record: mammalian cells, at 3.6 µM, stronger effect = higher value.
The target in experiment [3] is Nuclear receptor coactivator 1 (Homo sapiens) (UniProt Q15788). Put plainly: NCOA1 GAL4-fusion reporter inhibition – cell-based, luminescence, quadruplicate, confirmation (AID 588820;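 active = mean inhibition above 46.68%, the untreated control wells mean plus 3 SD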;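 note: 0% = DMSO wells and 100% = gossypol 36 µM treated wells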). The settings on record: HEK293 GAL4-SRC1 luciferase reporter, at 3.6 µM, stronger effect = higher value.
Sequence of Nuclear receptor coactivator 1 (Homo sapiens) (Q15788 whole entry, looked up, the tested form may be a part): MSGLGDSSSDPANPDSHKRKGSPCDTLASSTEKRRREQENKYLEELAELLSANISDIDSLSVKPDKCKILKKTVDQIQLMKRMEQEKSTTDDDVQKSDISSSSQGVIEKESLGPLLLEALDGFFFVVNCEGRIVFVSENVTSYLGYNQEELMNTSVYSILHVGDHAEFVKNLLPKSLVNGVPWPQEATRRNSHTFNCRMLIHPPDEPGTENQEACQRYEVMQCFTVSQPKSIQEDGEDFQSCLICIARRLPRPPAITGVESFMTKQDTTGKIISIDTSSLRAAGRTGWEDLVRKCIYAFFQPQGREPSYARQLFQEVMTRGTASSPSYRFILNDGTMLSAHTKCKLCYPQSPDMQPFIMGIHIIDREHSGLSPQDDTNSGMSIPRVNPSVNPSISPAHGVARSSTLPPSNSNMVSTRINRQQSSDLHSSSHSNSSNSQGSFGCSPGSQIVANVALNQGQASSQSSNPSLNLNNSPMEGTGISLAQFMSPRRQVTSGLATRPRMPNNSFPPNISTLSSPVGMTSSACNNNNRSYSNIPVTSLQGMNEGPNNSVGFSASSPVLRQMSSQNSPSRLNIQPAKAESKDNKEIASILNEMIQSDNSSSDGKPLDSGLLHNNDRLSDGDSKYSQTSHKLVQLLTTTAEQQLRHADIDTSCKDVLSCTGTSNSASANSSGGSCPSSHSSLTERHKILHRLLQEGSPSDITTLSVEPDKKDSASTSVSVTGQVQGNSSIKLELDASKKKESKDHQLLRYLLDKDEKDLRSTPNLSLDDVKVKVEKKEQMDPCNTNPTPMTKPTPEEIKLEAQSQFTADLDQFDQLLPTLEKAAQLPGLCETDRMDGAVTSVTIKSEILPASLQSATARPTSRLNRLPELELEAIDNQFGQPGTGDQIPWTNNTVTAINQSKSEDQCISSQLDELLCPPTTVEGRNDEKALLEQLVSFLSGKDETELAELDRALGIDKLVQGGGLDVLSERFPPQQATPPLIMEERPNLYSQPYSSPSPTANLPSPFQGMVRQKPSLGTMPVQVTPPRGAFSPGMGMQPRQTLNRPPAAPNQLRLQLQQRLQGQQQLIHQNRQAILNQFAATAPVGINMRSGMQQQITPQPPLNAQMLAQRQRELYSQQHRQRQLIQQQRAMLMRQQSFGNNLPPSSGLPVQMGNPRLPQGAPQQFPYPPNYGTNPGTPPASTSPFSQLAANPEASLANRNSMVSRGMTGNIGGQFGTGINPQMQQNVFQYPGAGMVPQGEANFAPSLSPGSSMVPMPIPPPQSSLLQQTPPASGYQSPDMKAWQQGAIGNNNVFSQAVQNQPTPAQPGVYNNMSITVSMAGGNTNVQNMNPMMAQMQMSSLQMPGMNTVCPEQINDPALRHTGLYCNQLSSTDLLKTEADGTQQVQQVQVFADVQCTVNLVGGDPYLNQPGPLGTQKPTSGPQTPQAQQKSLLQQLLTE
Experiment [4] is described as follows: repression of VP16-driven luciferase reporter – cell-based, luminescence, high throughput, counter-screen for SRC1 inhibitor project (AID 588824; in the data active = inhibition above about 25%). The settings on record: cell-based VP16 transactivation luciferase luminescence; at 3.6 µM; stronger effect = higher value.
A short description of experiment [5]: StAR promoter reporter inhibitors, counter-screen for LRH-1 inverse agonist project, cell-based, luminescence, high throughput (AID 651611; in the data active = inhibition above about 28%). The settings on record: StAR promoter luciferase reporter counterscreen, at 3.6 µM, stronger effect = higher value.
The target of experiment [6] is Nuclear receptor subfamily 5 group A member 2 (Homo sapiens) (UniProt O00482). Put plainly: NR5A2 activity suppression in reporter cells – cell-based, luminescence, confirmation (AID 651613; in the data active = inhibition above about 42%;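 note: HEK293T cells co-transfected with LRH-1 and StAR promoter luciferase reporter; 0% = vehicle wells and 100% = parental cells lacking receptor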). The settings on record: cell-based LRH-1 luciferase reporter, inverse agonism; at 3.6 µM; stronger effect = higher value.
Sequence of Nuclear receptor subfamily 5 group A member 2 (Homo sapiens) (O00482 whole entry, looked up): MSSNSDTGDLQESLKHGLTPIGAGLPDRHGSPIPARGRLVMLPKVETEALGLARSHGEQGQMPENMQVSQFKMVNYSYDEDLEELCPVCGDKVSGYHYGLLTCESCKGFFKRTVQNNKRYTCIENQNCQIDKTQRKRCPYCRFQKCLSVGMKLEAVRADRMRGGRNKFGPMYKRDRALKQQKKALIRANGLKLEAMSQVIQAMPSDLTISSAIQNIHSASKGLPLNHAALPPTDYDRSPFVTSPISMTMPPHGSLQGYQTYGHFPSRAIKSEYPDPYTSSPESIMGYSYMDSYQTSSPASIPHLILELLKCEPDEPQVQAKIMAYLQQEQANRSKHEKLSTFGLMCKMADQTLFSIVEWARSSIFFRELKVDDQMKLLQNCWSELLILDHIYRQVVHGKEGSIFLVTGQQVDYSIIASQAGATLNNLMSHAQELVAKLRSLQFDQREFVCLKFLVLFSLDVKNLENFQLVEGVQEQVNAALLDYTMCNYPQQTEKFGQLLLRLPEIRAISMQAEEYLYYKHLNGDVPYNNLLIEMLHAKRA
The target in experiment [7] is Steroidogenic factor 1 (Homo sapiens) (UniProt Q13285). In words: inverse agonism at SF1 nuclear receptor – cell-based, luminescence, high throughput, counter-screen for LRH-1 inverse agonist project (AID 651614; in the data active = inhibition above about 44%;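 note: cells cotransfected with StAR promoter reporter and SF1 expression vector; 0% = vehicle on cells with receptor and 100% = vehicle on cells lacking receptor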). The settings on record: cell-based SF1 luciferase reporter, at 3.6 µM, stronger effect = higher value. Background: Counterscreens check selectivity or assay interference.
Sequence of Steroidogenic factor 1 (Homo sapiens) (Q13285 whole entry, looked up): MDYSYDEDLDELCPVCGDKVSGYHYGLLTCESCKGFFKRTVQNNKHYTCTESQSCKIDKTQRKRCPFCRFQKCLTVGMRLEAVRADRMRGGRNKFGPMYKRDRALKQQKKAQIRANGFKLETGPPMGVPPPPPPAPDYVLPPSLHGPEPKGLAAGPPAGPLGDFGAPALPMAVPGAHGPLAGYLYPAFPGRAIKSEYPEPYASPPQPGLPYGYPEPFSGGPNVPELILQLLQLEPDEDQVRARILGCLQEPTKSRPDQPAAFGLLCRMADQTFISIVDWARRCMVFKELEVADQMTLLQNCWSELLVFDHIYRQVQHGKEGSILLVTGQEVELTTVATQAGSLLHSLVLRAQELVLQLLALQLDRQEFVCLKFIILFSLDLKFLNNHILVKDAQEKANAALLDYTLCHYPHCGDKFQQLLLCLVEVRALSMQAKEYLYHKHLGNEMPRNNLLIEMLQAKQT

Experiment [8] can be described thus: compounds suppressing VP16-driven luciferase signal – cell-based, luminescence, high throughput, counter-screen for LRH-1 inverse agonist project (AID 651615; in the data active = inhibition above about 33%). The settings on record: Gal4-VP16 luciferase reporter cells, at 3.6 µM, stronger effect = higher value.

Where “and” joins values, the source holds several entries; their conditions need not be identical. Equal entries are not always repeated. Where a structure was tested more than once in an assay, its records may differ in their call. Calls of active or inactive are those of the source. Cut-off read from the data, not from the text of the source, unless noted: active = inhibition above about 30%; inactive = the rest.

Sequence of Nuclear receptor coactivator 3 (Homo sapiens) (Q9Y6Q9 whole entry, looked up, the tested form may be a part): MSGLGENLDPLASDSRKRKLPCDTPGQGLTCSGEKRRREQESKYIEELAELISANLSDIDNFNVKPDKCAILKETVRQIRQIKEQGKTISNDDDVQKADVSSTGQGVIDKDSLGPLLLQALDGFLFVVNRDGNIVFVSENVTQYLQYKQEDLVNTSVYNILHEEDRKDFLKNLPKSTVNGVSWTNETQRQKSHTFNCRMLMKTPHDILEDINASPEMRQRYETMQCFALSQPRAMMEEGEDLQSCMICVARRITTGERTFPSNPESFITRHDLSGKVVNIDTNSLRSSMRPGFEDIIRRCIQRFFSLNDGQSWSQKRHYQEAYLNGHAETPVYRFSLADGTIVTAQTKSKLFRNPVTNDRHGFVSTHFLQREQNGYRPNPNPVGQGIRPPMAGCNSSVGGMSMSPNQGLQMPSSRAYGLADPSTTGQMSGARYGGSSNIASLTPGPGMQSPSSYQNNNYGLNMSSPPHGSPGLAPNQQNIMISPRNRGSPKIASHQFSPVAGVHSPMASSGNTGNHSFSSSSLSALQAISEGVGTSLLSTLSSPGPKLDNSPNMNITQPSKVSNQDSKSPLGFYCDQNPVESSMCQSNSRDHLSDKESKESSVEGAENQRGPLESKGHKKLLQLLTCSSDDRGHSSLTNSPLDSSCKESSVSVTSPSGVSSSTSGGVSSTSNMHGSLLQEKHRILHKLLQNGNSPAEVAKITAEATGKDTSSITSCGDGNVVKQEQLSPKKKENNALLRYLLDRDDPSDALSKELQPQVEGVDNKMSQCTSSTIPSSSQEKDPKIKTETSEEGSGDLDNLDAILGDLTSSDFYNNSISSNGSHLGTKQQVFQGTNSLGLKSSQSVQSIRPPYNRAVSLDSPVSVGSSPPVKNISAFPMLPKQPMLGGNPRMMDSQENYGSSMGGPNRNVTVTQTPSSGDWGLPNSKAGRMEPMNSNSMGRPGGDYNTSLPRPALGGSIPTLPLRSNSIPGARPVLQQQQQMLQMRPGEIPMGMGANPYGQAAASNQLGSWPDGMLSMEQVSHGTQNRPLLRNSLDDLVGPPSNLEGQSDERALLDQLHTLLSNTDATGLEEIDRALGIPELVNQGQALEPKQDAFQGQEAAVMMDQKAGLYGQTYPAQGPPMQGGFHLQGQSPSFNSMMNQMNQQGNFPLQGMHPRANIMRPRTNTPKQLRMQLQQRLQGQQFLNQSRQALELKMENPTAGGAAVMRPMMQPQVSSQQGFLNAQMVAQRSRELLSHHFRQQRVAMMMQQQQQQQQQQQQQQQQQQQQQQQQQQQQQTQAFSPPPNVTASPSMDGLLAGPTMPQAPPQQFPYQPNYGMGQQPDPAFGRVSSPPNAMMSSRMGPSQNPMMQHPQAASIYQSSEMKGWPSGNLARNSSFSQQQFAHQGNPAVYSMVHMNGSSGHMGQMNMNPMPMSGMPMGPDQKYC

As to `CC(=O)NC(c1ccc(Cl)cc1)c1ccc2cccnc2c1O` (configuration not stated), the inhibition – broadly, the relative decrease from the control value, in per cent – is 83% (active) in experiment [1]; 79.9% (active) in experiment [2]; 80% (active) in experiment [3]; 78.4% (active) in experiment [4]; 89.2% (active) in experiment [5]; 104% (active) in experiment [6]. Besides, the inhibition in experiment [7] was 91.2% (active); in experiment [8], 87% (active).
With `COc1ccccc1-n1c(-c2ccccc2)c[n+]2c1CCc1ccccc1-2`, the inhibition was 47.9% (active) and 39.9% (inactive) in experiment [1]; 72.8% (active) and 57.1% (active) in experiment [2]; 39.1% (inactive) and 29.1% (inactive) in experiment [3]; 73.8% (active) and 53.7% (active) in experiment [4]; 58.2% (active) and 36.6% (active) in experiment [5]; 96.8% (active) and 84.2% (active) in experiment [6]. In addition, the inhibition in experiment [7] is 84.2% (active) and 76% (active); in experiment [8], 83.9% (active) and 70.9% (active).
With `CCN1CCN(/C=N/c2nc3c(s2)CCCC3)CC1`, the inhibition in experiment [1] was 19.2% (inactive); in experiment [2], -9.09% (inactive); in experiment [3], -62.9% (inactive); in experiment [4], -59.3% (inactive); in experiment [5], -69.4% (inactive); in experiment [6], -91.2% (inactive). The inhibition is -86.7% (inactive) in experiment [7] and -69.9% (inactive) in experiment [8].
In the case of `N=c1ccn(CC(=O)c2ccc(-c3ccccc3)cc2)cc1`, the inhibition in experiment [1] is 37% (inactive); in experiment [2], 43.3% (active); in experiment [3], 26.1% (inactive); in experiment [4], 57.5% (active); in experiment [5], 46.2% (active); in experiment [6] it was 92.8% (active). Moreover, the inhibition is 76.3% (active) in experiment [7] and 76.5% (active) in experiment [8].
Regarding `CCCCC(=O)NC(c1ccc(Cl)cc1)c1ccc2cccnc2c1O` (configuration not stated), the inhibition in experiment [1] is 66.9% (active); in experiment [2], 62.4% (active); in experiment [3], 51.3% (active); in experiment [4], 62.2% (active); in experiment [5], 67.9% (active); in experiment [6] it was 87.8% (active). For the same compound, the inhibition in experiment [7] is 86.1% (active); in experiment [8] it was 69.1% (active).
Turning to `Cn1cnc([N+](=O)[O-])c1Sc1nc(N)nc2c1ncn2C1OC(CO)C(O)C1O` (configuration not stated), the inhibition in experiment [1] was 43.8% (active); in experiment [2] it was 14.7% (inactive); in experiment [3], -6.11% (inactive); in experiment [4] it was 9.12% (inactive); in experiment [5], 56.1% (active); in experiment [6], 52% (active). In addition, the inhibition was 24.3% (inactive) in experiment [7] and 45.1% (active) in experiment [8].
Take `COc1cccc(/C=N/NC(=O)c2c(C)nc3ccc(Cl)cn23)c1O`: the inhibition is 79.3% (active) in experiment [1]; 78.5% (active) in experiment [2]; 75.2% (active) in experiment [3]; 73.9% (active) in experiment [4]; 86.7% (active) in experiment [5]; 102% (active) in experiment [6]. The inhibition in experiment [7] is 88.4% (active); in experiment [8], 83.5% (active).
Take `Cc1nc2cc(NCc3nc4ccccc4n3Cc3ccccc3)ccc2n1C`: the inhibition was -99.3% (inactive) in experiment [1]; -51.2% (inactive) in experiment [2]; -116% (inactive) in experiment [3]; -72.9% (inactive) in experiment [4]; -136% (inactive) in experiment [5]; -185% (inactive) in experiment [6]. Besides, the inhibition in experiment [7] is -209% (inactive); in experiment [8], -111% (inactive).
Take `CC(=NNC(=S)Nc1cccc(C)c1)c1ccccn1`: the inhibition in experiment [1] is 65.8% (active); in experiment [2], 67.1% (active); in experiment [3], 1.68% (inactive); in experiment [4] it was 66.7% (active); in experiment [5], 85.1% (active); in experiment [6] it was 99.3% (active). The inhibition is 92.4% (active) in experiment [7] and 68.8% (active) in experiment [8].
Consider `O=C(NCc1ccco1)c1cccc(NC(=O)c2ccccc2)c1`, for which the inhibition in experiment [1] was 23.4% (inactive); in experiment [2] it was 52.9% (active); in experiment [3], 33.7% (inactive); in experiment [4], 53.1% (active); in experiment [5], 58.8% (active); in experiment [6], 65.6% (active). In addition, the inhibition in experiment [7] was 66% (active); in experiment [8], 69.5% (active).
On to `CC1(C)CC2CC(C)(CN2S(=O)(=O)c2ccc(C(=O)Nc3ccc(S(=O)(=O)N4CCOCC4)cc3)cc2)C1` (configuration not stated), for which the inhibition in experiment [1] was 24.1% (inactive); in experiment [2], 42.4% (active); in experiment [3], 4.08% (inactive); in experiment [4] it was 44.1% (active); in experiment [5], 22.1% (inactive); in experiment [6] it was 53.1% (active). Also, the figures for the inhibition in experiment [7] and in experiment [8] were 46.4% (active) and 57.8% (active), respectively.
As for `c1cc(CNc2ccc3c(c2)OCCO3)ccn1`, the inhibition in experiment [1] was -1.65% (inactive); in experiment [2], -11.2% (inactive); in experiment [3] it was -6.52% (inactive); in experiment [4], -0.58% (inactive); in experiment [5], 10% (inactive); in experiment [6], 2.45% (inactive). The values for the inhibition in experiment [7] and in experiment [8] were 14.8% (inactive) and -8.35% (inactive), respectively.
On to `Cc1cc(C)nc(NC(=O)c2ccc(COc3ccccc3Cl)cc2)c1`, for which the inhibition is 36.6% (inactive) in experiment [1]; 45.3% (active) in experiment [2]; 25.2% (inactive) in experiment [3]; 42.7% (active) in experiment [4]; 38.9% (active) in experiment [5]; 65.1% (active) in experiment [6]. The values for the inhibition in experiment [7] and in experiment [8] were 67.1% (active) and 57.7% (active), respectively.
Take `CCN1/C(=C/c2ccc3cc(C)ccc3[n+]2CC)Sc2ccccc21`: the inhibition in experiment [1] is 57% (active); in experiment [2], 78.5% (active); in experiment [3] it was 45% (inactive); in experiment [4] it was 80.2% (active); in experiment [5], 72.2% (active); in experiment [6] it was 105% (active). For the same compound, the inhibition in experiment [7] was 92.3% (active); in experiment [8], 82.7% (active).
